{"source": "PubChem BioAssay AID1851", "about": "(National Center for Advancing Translational Sciences (NCATS), 2009)", "note": "Hit rate of the full screen: of about 16,000 compounds, about 4,000 (25%) were called active. Roughly 26% stayed inconclusive and do not appear here. These entries were drawn from the full list. Values without a mark were called inactive. The call rests on the fitted dose curve; in most records, active means well fitted curve in the direction sought with a large enough effect; inconclusive means small, poorly fitted or top-dose-only effect, or effect the other way; inactive means no such curve, though single readings can be large or run the other way. On the % scale 0 is the no-effect control and ±100 the full control effect."}
{"target": "Cytochrome P450 2C9 (Homo sapiens) (UniProt P11712)", "sequence (P11712 whole entry, looked up)": "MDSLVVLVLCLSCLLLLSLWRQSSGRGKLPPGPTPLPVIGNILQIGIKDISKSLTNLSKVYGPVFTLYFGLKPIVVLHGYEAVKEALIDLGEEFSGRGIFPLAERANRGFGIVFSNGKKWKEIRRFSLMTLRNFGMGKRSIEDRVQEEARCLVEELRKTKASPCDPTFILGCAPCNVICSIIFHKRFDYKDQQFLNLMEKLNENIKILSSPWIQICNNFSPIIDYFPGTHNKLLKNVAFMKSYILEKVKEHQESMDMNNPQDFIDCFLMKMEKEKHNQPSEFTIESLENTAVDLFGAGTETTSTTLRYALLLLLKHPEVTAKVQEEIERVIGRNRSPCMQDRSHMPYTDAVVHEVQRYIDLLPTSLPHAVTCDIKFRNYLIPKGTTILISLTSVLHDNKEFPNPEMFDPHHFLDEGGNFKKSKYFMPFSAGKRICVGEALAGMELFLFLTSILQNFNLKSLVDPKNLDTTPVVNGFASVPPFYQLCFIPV", "test": "Cytochrome panel assay with activity outcomes", "conditions": "recombinant CYP, pro-luciferin dealkylation, luminescence, p450-cyp2c9; series mostly up to 57.1 µM; activity, negative = inhibition: at the top concentration"}
{"smiles": "COc1cccc([C@H]2Oc3ccc(OC)cc3/C(=N\\OC[C@@H](O)[C@@H]3O[C@@H]4OC(C)(C)O[C@@H]4[C@H]3O)[C@@H]2O)c1", "activity, negative = inhibition": "-20.5% [at 11.4 µM]"}
{"smiles": "COc1ccc(-n2c(=O)c(-c3cccc(F)c3)nc3cncnc32)cc1", "activity, negative = inhibition": "2.43%"}
{"smiles": "Cc1ccc2c(c1)/C(=N/OC(=O)c1ccc(F)cc1)CCS2", "AC50": "inactive"}
{"smiles": "COc1cccc(/C(O)=C2/C(=O)C(=O)N(Cc3cccnc3)C2c2ccco2)c1", "note": "(centres undefined)", "AC50": "398 nM (active)"}
{"smiles": "CC/C=C\\CC[C@H](O)C1=CCCCC1=O", "activity, negative = inhibition": "-1.13% [at 11.4 µM]"}
{"smiles": "CCc1cccc2c(C=C(C#N)C#N)cn(CC(=O)N3CCCCC3)c12", "activity, negative = inhibition": "-10.4%"}
{"smiles": "CCOc1cccc(/C(O)=C2/C(=O)C(=O)N(Cc3cccnc3)C2c2ccco2)c1", "note": "(centres undefined)", "AC50": "1580 nM (active)"}
{"smiles": "CCC(=O)NC(=S)Nc1ccc(NC(=O)COc2ccc(Cl)cc2Cl)cc1", "activity, negative = inhibition": "-19%"}
{"smiles": "COc1ccc(C(=O)N2CCC[C@@]3(CCN(C(=O)NC(C)C)C3)C2)cc1", "activity, negative = inhibition": "-2.78%"}
{"smiles": "Cn1c(CN2CCCC2)nc2cc(NC(=O)C3CCCCC3)ccc21", "activity, negative = inhibition": "0.65%"}
{"smiles": "CCOc1ccc(NC(=O)c2ccc(Br)o2)c([N+](=O)[O-])c1", "activity, negative = inhibition": "-22.4%"}
{"smiles": "COCCn1c(=O)c(-c2cc(F)cc(F)c2)nc2cncnc21", "activity, negative = inhibition": "4.81%"}
{"smiles": "CC(C)(Oc1ccc(Cl)cc1)C(=O)Nc1cccnc1", "AC50": "14100 nM (active)"}
{"smiles": "CC(C)c1ccc(/C=N/NC(=O)CN(c2cccc(Cl)c2Cl)S(C)(=O)=O)cc1", "AC50": "8910 nM (active)"}
{"smiles": "CCCNc1[nH]c(=O)n(C)c(=O)c1N=O", "activity, negative = inhibition": "-18.2%"}
{"smiles": "CCN(CC)C(=O)Cn1cc(/C=C(\\C#N)C(=O)N2CCN(c3ccccc3)CC2)c2ccccc21", "AC50": "3550 nM (active)"}
{"smiles": "C[C@@H]1O[C@@H](O)[C@@H](O)[C@H](O)[C@H]1O", "activity, negative = inhibition": "0.774% [at 11.4 µM]"}
{"smiles": "O=C(c1ccc(Cl)cc1)N1CCN(C(=O)c2ccco2)CC1", "activity, negative = inhibition": "-19.8%"}
{"smiles": "CS(=O)(=O)N(CC(=O)Nc1c(F)cccc1F)c1ccc(C23CC4CC(CC(C4)C2)C3)cc1", "AC50": "3980 nM (active)"}
{"smiles": "CC(C)(Oc1ccc(Cl)cc1)C(=O)Nc1ccncc1", "AC50": "501 nM (active)"}
{"smiles": "CC(C)(C)NS(=O)(=O)c1ccc(NS(=O)(=O)c2ccc(F)cc2)cc1", "AC50": "200 nM (active)"}
{"smiles": "CCOC(=O)CCN1C(=O)[C@H]2[C@H]3[C@H](O)[C@H](O)C/C(=N/OC/C=C(\\C)CCC=C(C)C)[C@H]3CC[C@@H]2C1=O", "activity, negative = inhibition": "3.33% [at 11.4 µM]"}
{"smiles": "O=C(Nc1ccc2c(c1)nc1n2CCN(C2CCCCC2)C1)NC1CCCCC1", "AC50": "14100 nM (active)"}
{"smiles": "CCC(=O)c1ccc2c(c1)N(CCCN(C)C)c1ccccc1S2", "activity, negative = inhibition": "8.42%"}
{"smiles": "Cc1ccc(S(=O)(=O)/N=C2/NC(=O)/C(=C/c3cccnc3)S2)cc1", "AC50": "79.4 nM (active)"}
{"smiles": "COc1ccc(S(=O)(=O)Nc2ccc(F)cc2)c(C)c1C", "AC50": "8910 nM (active)"}
{"smiles": "O=C1O[C@H](CN2CCOCC2)CN1/N=C\\c1ccc([N+](=O)[O-])o1", "activity, negative = inhibition": "8.64% [at 25.6 µM]"}
{"smiles": "N/C(CC/C(N)=N/O)=N\\O", "activity, negative = inhibition": "-8.92% [at 11.4 µM]"}
{"smiles": "C#CCCCO/N=C1/C[C@@H](O)[C@@H](O)[C@@H]2[C@@H]3C(=O)N(Cc4ccccc4)C(=O)[C@H]3CC[C@@H]12", "activity, negative = inhibition": "-2.53% [at 11.4 µM]"}
{"smiles": "COc1ccc(C2C(C(=O)c3ccco3)=C(O)C(=O)N2Cc2cccnc2)cc1OC", "note": "(centres undefined)", "activity, negative = inhibition": "18%"}
{"smiles": "CCOC(=S)SCC(=O)O", "activity, negative = inhibition": "4.25% [at 11.4 µM]"}
{"smiles": "COc1ccc(/C(O)=C2/C(=O)C(=O)N(Cc3cccnc3)C2c2ccco2)cc1OC", "note": "(centres undefined)", "AC50": "8910 nM (active)"}
{"smiles": "CC1(C)CC(=O)c2cn3ncnc3nc2C1", "activity, negative = inhibition": "5.85%"}
{"smiles": "COCCn1c(=O)c(C)nc2cnc(N(C)C)nc21", "activity, negative = inhibition": "20.5%"}
{"smiles": "N[C@@H](C(=O)O)c1ccc(C(=O)O)c(O)c1", "activity, negative = inhibition": "-29%"}
{"smiles": "Cc1cc(CSc2ccccc2)ccc1NC(=O)COc1ccccc1", "activity, negative = inhibition": "-23.7%"}
{"smiles": "Cn1c(=O)c(-c2cc(F)cc(F)c2)nc2cncnc21", "activity, negative = inhibition": "-20.8%"}
{"smiles": "COc1cccc(-c2ccc3ncnc(NCCNC(C)=O)c3c2)c1", "activity, negative = inhibition": "-1.53% [at 2.29 µM]"}
{"smiles": "O=C(NC(=S)Nc1nc(-c2ccc(Br)cc2)cs1)c1cccnc1", "activity, negative = inhibition": "-6.99%"}
{"smiles": "CN(Cc1ccccc1)Cn1ccnc1", "AC50": "2510 nM (active)"}
{"smiles": "COc1ccc2nccc(SCC(=O)O)c2c1", "activity, negative = inhibition": "-6.85% [at 11.4 µM]"}
{"smiles": "O=C1c2cccnc2C(=O)N1Cc1ccc(F)cc1", "AC50": "inactive"}
{"smiles": "CN1CCN(c2ncnc3ccc(-c4ccc5c(c4)OCO5)cc23)CC1", "activity, negative = inhibition": "14.7% [at 2.29 µM]"}
{"smiles": "CC(C)(C)NS(=O)(=O)c1ccc(NC(=O)NC2CCCCC2)cc1", "AC50": "20000 nM (active)"}
{"smiles": "Cc1ccc2c(c1)N(CC(=O)NCc1cccs1)C(=O)C(C)O2", "note": "(centres undefined)", "AC50": "inactive"}
{"smiles": "CC(C)=CCC/C(C)=C/CO/N=C1/[C@H]2O[C@@H]2[C@@H](O)[C@H]2[C@H]1CCn1c(=O)n(-c3ccccc3)c(=O)n12", "activity, negative = inhibition": "6.87% [at 11.4 µM]"}
{"smiles": "C1CCC(C(C[C@@H]2CCCCN2)C2CCCCC2)CC1", "AC50": "inactive"}
{"smiles": "CCOC(=O)N/N=C1/C[C@@H](O)[C@@H](O)[C@@H]2[C@@H]3C(=O)N(Cc4ccccc4)C(=O)[C@H]3CC[C@@H]12", "activity, negative = inhibition": "23.5% [at 11.4 µM]"}
{"smiles": "CC1CCN(CCc2nc3cc(NC(=O)NC4CCCCC4)ccc3n2C)CC1", "activity, negative = inhibition": "-16%"}
{"smiles": "COCCN1C(=O)C(=O)/C(=C(/O)c2cccc(OC)c2)C1c1ccco1", "note": "(centres undefined)", "activity, negative = inhibition": "-10.9%"}
{"smiles": "CC1(C)O[C@@H]2C[C@H]3[C@H]4C[C@H](F)C5=CC(=O)C=C[C@@]5(C)[C@@H]4[C@H](O)C[C@]3(C)[C@]2(C(=O)CO)O1", "activity, negative = inhibition": "-11.4% [at 25.6 µM]"}
{"smiles": "c1ccc(-c2ccc(N3CC[C@@]4(CCCNC4)C3)cc2)cc1", "activity, negative = inhibition": "-3.55%"}
{"smiles": "O=C(O)c1cccc(C(=O)O)c1S(=O)Cc1ccccc1", "note": "(centres undefined)", "activity, negative = inhibition": "7.56% [at 11.4 µM]"}
{"smiles": "COc1ccccc1CCn1c(=O)c(-c2cccc(F)c2)nc2cncnc21", "AC50": "2510 nM (active)"}
{"smiles": "Cc1cccc(C)c1NC(=O)N1CCC(N2CCCCC2)CC1", "activity, negative = inhibition": "18.1%"}
{"smiles": "N#Cc1c(-n2ccnc2)cccc1-n1ccnc1", "AC50": "562 nM (active)"}
{"smiles": "C[C@@H](C[N+](C)(C)C)OC(N)=O", "activity, negative = inhibition": "1.12% [at 25.6 µM]"}
{"smiles": "Cc1nn(CC(O)COc2ccc3c(c2)CCC3)c(C)c1Br", "note": "(centres undefined)", "activity, negative = inhibition": "-23.7%"}
{"smiles": "C[N+](C)([O-])CCC=C1c2ccccc2CCc2ccccc21", "activity, negative = inhibition": "-29.7% [at 11.4 µM]"}
{"smiles": "Cc1c(NC(=O)Nc2c(Cl)cccc2Cl)c(=O)n(-c2ccccc2)n1C", "activity, negative = inhibition": "-2.44% [at 11.4 µM]"}
{"smiles": "COc1ccccc1CCn1c(=O)c(-c2cc(F)cc(F)c2)nc2cncnc21", "AC50": "1580 nM (active)"}
{"smiles": "COCCn1c(=O)c(-c2cccc(F)c2)nc2cncnc21", "activity, negative = inhibition": "-29.5%"}
{"smiles": "c1nc(NCCc2cnc[nH]2)c2[nH]cnc2n1", "activity, negative = inhibition": "-20.1% [at 11.4 µM]"}
{"smiles": "COCCCN1C(=O)C(=O)/C(=C(/O)c2ccc(OC)cc2C)C1c1cccnc1", "note": "(centres undefined)", "activity, negative = inhibition": "-3.89%"}
